The panel holds about 79,000 compounds, 15% with a hit somewhere; the sample as a whole holds those more often. Unmarked numbers belong to inactive results. Active and inactive are the calls of the source. Cut-off read from the data, not from the text of the source: active = growth inhibition above about 70%; inactive = the rest.

The nature of this assay: NCI Yeast Anticancer Drug Screen. Data for the mgt1 strain (AID 153). To be noted: S. cerevisiae mgt1 mutant growth inhibition; at 11.0 µM; active compounds read high. In a few lines: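 Genetically defined yeast (mgt1) treated with compound; inhibition of growth expressed against vehicle-treated controls.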
Turning to `C/C(=N\NC(=S)SCc1ccccc1)c1ccccn1`, the growth inhibition was 83% (active). Regarding `CC[C@@]1(O)C(=O)OCc2c1cc1n(c2=O)Cc2cc3c(N)cccc3nc2-1`, the growth inhibition was 9%. `CN(C)c1ccc(Sc2ccc3nc(N)nc(N)c3c2)cc1`: the growth inhibition is -4%.

Turning to `CC(=O)OCCOCNC(=S)N/N=C(\C)c1cnccn1`, the growth inhibition was 29%. `COc1ccc(C2c3cc4c(cc3OC(C)(O)C2C)OCO4)c(OC)c1` (centres undefined): the growth inhibition was -4%. The result for `COc1cc(C2SCC(=O)N2c2ccc(-c3ccc(-n4c(-c5ccccc5)nc5ccccc5c4=O)cc3)cc2)cc(OC)c1OC` (centres undefined) reads -2%; that for `COc1ccc(Br)c(C(=O)Sc2nnnn2-c2cccc(Cl)c2)c1`, 16%.

`O=C(NNc1ccnc2cc(Cl)ccc12)/C(=C\c1ccccc1Cl)NC(=O)c1ccccc1`: the growth inhibition was 32%. `CSC(=S)Nc1cccc(C)n1`: the growth inhibition was -11%. As to `O=C(/C=C\c1ccc(Cl)cc1Cl)c1cccs1`, the growth inhibition is -4%. Consider `COc1ccc(-c2cn(-c3ccc(I)cc3)c3ncnc(N)c23)cc1`, for which the growth inhibition was -11%. Turning to `CN(C)c1ccc(C(C#N)=C(C#N)C#N)cc1`, the growth inhibition was -1%. Regarding `COc1cc(/C=C2\CCc3ccccc3C2=O)cc(OC)c1OC`, the growth inhibition was -45%. As to `CC(C)/C(Cl)=N\OC(=O)Nc1cccc(Cl)c1`, the growth inhibition was 12%.

As for `CC1(C)[C@@H]2CC[C@]1(C)[C@H](OC(=O)CSC#N)C2`, the growth inhibition is 23%. As to `NNC(=O)CCc1ccc2ccc3ccccc3c2c1`, the growth inhibition was -5%. The value for `COc1ccc(/C(C)=N/OC(=O)c2c(-c3ccccc3Cl)noc2C)cc1CN1CCOCC1` was 0%; that for `C=CC(C)(O)CCC1C(=C)C(O)CC2C(C)(C)CCCC12C` (centres undefined) was -24%. With `S=C(Nc1ccc(Cl)c(Cl)c1)SCc1ccc2c(c1)OCO2`, the growth inhibition was 99% (active). With `COc1cc(C2C3=C(COC3=O)Oc3cc4c(cc32)OCO4)ccc1O` (centres undefined), the growth inhibition was 0%. The value for `S=C(Nc1ccc(Cl)cc1)SC1CCCCC1` was 33%; that for `Nc1nc(-c2cccnc2)cc(-c2cc(-c3cccnc3)nc(N)n2)n1` was 2%.

`COC1=CC(=O)C2C(C1=O)C(c1ccc(Cl)cc1)[C@@H]2C` (some centres undefined): the growth inhibition was 99% (active).

As for `c1ccc(-c2nc3cccnc3s2)cc1`, the growth inhibition is -1%.

For the compound `O=[N+]([O-])c1cc(CCl)ccc1CCl`, the growth inhibition is 25%. Turning to `COc1ccc(/C=C2\SC(=S)N(/C=C/c3nc4ccccc4[nH]c3=O)C2=O)cc1OC`, the growth inhibition was 30%.

In the case of `CCCN(CCC)CC(O)c1cc(-c2ccc(Cl)cc2)nc2c(C)c(Cl)ccc12` (centres undefined), the growth inhibition is 99% (active). On to `O=C(Nc1ccccc1)OCCc1ccc(Cl)c(Cl)c1`, for which the growth inhibition was 7%. Consider `CC(O)C(O)C(O)C(/C=N\Nc1ccccc1)=N/Nc1ccccc1` (centres undefined), for which the growth inhibition was 10%. The result for `C#CCCCc1ccccc1` reads -7%. `CC(=O)Cc1ccc[cH-]1.[Fe+2].c1cc[cH-]c1`: the growth inhibition is 21%. For `Cc1cc(I)ccc1N`, the growth inhibition is 28%. Consider `FC(F)(F)c1cc(NC(=S)N2c3ccccc3-n3cccc3C2c2cccnc2)cc(C(F)(F)F)c1` (centres undefined), for which the growth inhibition is -17%. In the case of `CC(C)(CN1CCCCC1)C(=O)CC(SCCS(=O)(=O)O)c1ccc(Br)cc1` (centres undefined), the growth inhibition is 8%. The result for `C[Si](C)(C)CNC(=O)OCc1ccccc1` reads -5%; that for `CC(C(=O)N1C(=O)N(C(=O)[C@H](C)C(O)c2ccccc2)[C@H](c2ccccc2)[C@H]1c1ccccc1)[C@@H](O)c1ccccc1` (some centres undefined), 4%; that for `Oc1cccc2c(Cl)ccnc12`, 98% (active). The value for `O=C1C=CC(=C(c2ccccc2)c2ccccc2)c2ccccc21` was -1%; that for `S=C(S)NN1CCOCC1` was 30%.

(Values after PubChem BioAssay (NCI).)
